Hits are enriched below; roughly 2.7% of the tested compounds scored in any of these assays.
HepG2 tox-1: qHTS for Inhibitors of TGF-b: Cytotox Counterscreen; AID 588856, 2011; Potency, µM (doses to about 46.1 µM), without a hit: top-dose activity change, negative = cytotoxicity, most hits filed as cytotoxic; 0.76% of 410,000 active; HepG2 CAGA-GFP viability, ATP luminescence, 18 h
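CellTiter-Glo luminescence gave cytotoxicity after 18 hours at 37 degrees C. The cells were HepG2 CAGA-GFP in 1% FBS DMEM, stimulated with 500 pg/mL TGF-beta after compound addition. %Activity was normalised to no-cell wells (complete cell-killing) and DMSO (no toxicity), and curves were fitted and classified.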
ATXN2 expr inh: Primary qHTS for Inhibitors of ATXN expression; Potency, µM (top dose mostly 57 µM), without a hit: at the top dose activity change, negative = inhibition, most hits filed as inhibitors; AID 1745845, 2022; HEK-293 ATXN2-luciferase reporter, luminescence, 24 h; 0.72% of 360,000 active; note: % is set by controls: 0 for no effect and ±100 for the full control effect; nearly all actives have a fitted effect of over 55% in size
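ATXN2-luciferase reporter cells (luciferase flanked by upstream and downstream ATXN2 gene portions) were treated 24 h at 37 °C with compounds at up to 57 uM. SteadyGlo luminescence gave expression; GF-AFC fluorescence gave viability.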
TGFb inhibitor: qHTS for Inhibitors of TGF-b; HepG2 CAGA-GFP TGF-b/SMAD3 reporter, GFP fluorescence, 18 h; TGF-beta stimulated, 500 pg/mL final; Potency, µM (top dose mostly 46.1 µM), without a hit: at the highest dose activity, negative = inhibition, usual class: inhibitors; 1.2% of 410,000 active; AID 588855, 2011; note: % is set by controls: 0 for no effect and ±100 for the full control effect; nearly all actives have a fitted effect of over 65% in size
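Read-out: total well GFP (ex488/em500-530) summed from mean per-cell fluorescence. Cells: HEPG2 CAGA-GFP, 1% FBS DMEM, 18 h at 37 degrees C with 500 pg/mL final TGF-beta. Unstimulated wells served as the full-inhibition control; stimulated DMSO wells = 0%.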
12-LOX inh: Primary qHTS assay for inhibitors of human arachidonate 12S-lipoxygenase (ALOX12): Round 2; Polyunsaturated fatty acid lipoxygenase ALOX12 (Homo sapiens), P18054; purified 12hLO, xylenol orange hydroperoxide absorbance; Potency, µM (doses to about 108 µM), without a hit: at the top dose activity change, negative = inhibition, actives largely listed as inhibitors; 1.1% of 580,000 active; AID 1671190, 2021; note: % is set by controls: 0 for no effect and ±100 for the full control effect
Target sequence (P18054 whole entry, looked up): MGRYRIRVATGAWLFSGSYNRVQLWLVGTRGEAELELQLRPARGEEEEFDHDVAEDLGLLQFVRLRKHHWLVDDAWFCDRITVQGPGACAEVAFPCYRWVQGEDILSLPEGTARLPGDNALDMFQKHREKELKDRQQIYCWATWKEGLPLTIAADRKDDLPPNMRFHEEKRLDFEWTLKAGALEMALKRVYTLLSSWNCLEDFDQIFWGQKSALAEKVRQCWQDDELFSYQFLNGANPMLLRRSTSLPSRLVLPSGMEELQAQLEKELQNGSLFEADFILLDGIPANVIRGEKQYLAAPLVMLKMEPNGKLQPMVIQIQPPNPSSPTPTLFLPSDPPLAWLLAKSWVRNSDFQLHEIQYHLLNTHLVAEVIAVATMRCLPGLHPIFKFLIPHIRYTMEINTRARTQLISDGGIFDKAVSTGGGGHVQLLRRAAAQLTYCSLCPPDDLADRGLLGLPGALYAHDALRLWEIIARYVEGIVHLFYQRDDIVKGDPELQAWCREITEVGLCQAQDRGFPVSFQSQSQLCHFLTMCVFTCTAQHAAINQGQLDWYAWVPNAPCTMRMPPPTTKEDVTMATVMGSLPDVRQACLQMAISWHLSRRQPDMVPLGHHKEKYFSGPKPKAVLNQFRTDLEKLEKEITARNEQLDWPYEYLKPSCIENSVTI
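Purified human 12hLO (150 nM final) in 25 mM Hepes, 0.01% Triton X-100, pH 7.0 was preincubated 15 min at room temperature with compound. Then 40 uM arachidonic acid was added, 30 min. Hydroperoxide was read by Fe-XO absorbance ratio 573/405 nm.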
ATXN viability: Viability Counterscreen for Primary qHTS for Inhibitors of ATXN expression; S2 cells (HEK-293 line with an ATXN2-luciferase reporter) viability, CellTiter-Fluor protease fluorescence, 24 h; Potency, µM (titrated, usually from 56.7 µM), hits mostly cytotoxic; 0.49% of 400,000 active; AID 651635, 2014; note: nearly all actives have a fitted effect of over 40% in size
TGFb confirm: qHTS for Inhibitors of TGF-b: Confirmation of Cherry Picks; HepG2 CAGA-GFP TGF-b reporter, GFP fluorescence, 18 h; cells stimulated with TGF-beta, 500 pg/mL; 63% of 1,600 active; AID 720534, 2013; Potency, µM (series often up to 46.1 µM), for inactives: top-dose activity, negative = inhibition, usual class: inhibitors; shares compounds with TGFb inhibitor; note: % is set by controls: 0 for no effect and ±100 for the full control effect; nearly all actives have a fitted effect of over 65% in size
HepG2 tox-2: qHTS for Inhibitors of TGF-b: Cytotox Counterscreen for Cherry Picks; shares compounds with TGFb inhibitor; 27% of 1,600 active; HepG2 CAGA-GFP viability, ATP luminescence, 18 h; cells stimulated with TGF-beta, 500 pg/mL; Potency, µM (highest dose often 46.1 µM), for inactives: top-dose activity, negative = cytotoxicity, usual class: inhibitors; AID 720535, 2013; note: % is set by controls: 0 for no effect and ±100 for the full control effect; nearly all actives have a fitted effect of over 70% in size
CCL64 TGFb inh: qHTS for Inhibitors of TGF-b: CCL64 Cells Orthogonal Assay for Cherry Picks | shares compounds with TGFb inhibitor | CCL64 CAGA-GFP reporter, TGF-b stimulated, GFP fluorescence, 18 h | Potency, µM (series often up to 46.1 µM), for the others: at the highest dose activity, negative = inhibition, actives largely listed as inhibitors | 41% of 1,600 active | AID 720536, 2013; note: nearly all actives have a fitted effect of over 65% in size
COP TGFb inh: qHTS for Inhibitors of TGF-b: Hit Validation in HepG2 Cells using COP promoter; HepG2 COP-GFP TGF-b reporter, GFP fluorescence, 18 h; cells stimulated by added recombinant TGF-beta; shares compounds with TGFb inhibitor; 3% of 1,600 active; Potency, µM (series often up to 46.1 µM), inactives show top-dose activity, negative = inhibition, actives largely listed as inhibitors; note: nearly all actives have a fitted effect of over 70% in size
* = called active by the depositor; i = inactive; ? = inconclusive; . = not tested or not shown; ! = not confirmed by another sample; [ ] = remark or other dose. Calls come from the whole dose curve; as a rule, active = well fitted curve in the direction sought with a large enough effect; inconclusive = small, poorly fitted or top-dose-only effect, or another doubt; inactive = no such curve, though single readings can be large; an effect the other way counts as inactive or inconclusive. Potency is the fitted concentration of half-maximal effect.

SMILES | HepG2 tox-1 | ATXN2 expr inh | TGFb inhibitor | 12-LOX inh | ATXN viability | TGFb confirm | HepG2 tox-2 | CCL64 TGFb inh | COP TGFb inh
Cc1ccc(S(=O)(=O)Nc2cccc3cccnc23)cc1 | -35% | 5.6µM* | 4µM* | 0% | ? | 16µM* | -21% | 8.2µM* | 24%
CC(NC(=O)C1CCN(CCOc2ccc(Cl)cc2)CC1)c1cccc2ccccc12 (centres undefined) | 11µM* | ? | 6.3µM* | 22µM* | ? | 26µM* | 18µM* | ? | -27%
CC(C)(C)C(=O)Oc1ccc2c(-c3cc4ccccc4oc3=O)cc(=O)oc2c1 | . | . | . | -3% | . | . | . | . | .
Cc1ccc(OCC(=O)Nc2ccc3[nH]ncc3c2)cc1C | . | . | . | 14% | . | . | . | . | .
COc1ccc(-c2[nH]ncc2-c2ccc(Cl)cc2)c(O)c1 | -61% | 5% | 10µM* | 52% | i | ? | -20% | ? | 24%
O=C(NCc1ccccn1)C1c2ccccc2C(=O)N(Cc2ccccc2)C12CCCC2 (centres undefined) | . | . | . | 8% | . | . | . | . | .
NC(=O)CC(NC(=O)Cc1cccc2ccccc12)c1ccc(N2CCc3ccccc3C2)c([N+](=O)[O-])c1 (centres undefined) | -25% | ? | 13µM* | ? | 35µM* | ? | ? | ? | 45%
CN(CCCC1CCCC1)C(=O)c1cc(COc2ccc(F)cc2F)on1 | 3% | 2% | 10µM* | i | i | 21µM* | ? | 26µM* | 25%
COc1ccccc1Nc1nc(-c2ccccc2F)nc2ccccc12 | -16% | . | ? | ? | . | . | . | . | .
Cc1cccc(/C=C/C(=O)c2ccc([N+](=O)[O-])o2)c1 | 10µM* | 10µM* | 2.2µM* | ? | 10µM* | 3.3µM* | 5.2µM* | 2.1µM* | ?
CCSCCc1nnc(NC(=O)Nc2cccc(C(F)(F)F)c2)s1 | -35% | ? | 4.5µM* | -4% | i | 5.2µM* | ? | 7.3µM* | 104%
CC1(C)CC(=O)C=C(NC2=CC3OC(c4ccccc4)OCC3OC2=O)C1 (centres undefined) | -38% | -3% | 8.9µM* | -2% | ? | 23µM* | 16µM* | 6.5µM* | 24%
Cc1cc(NC(=S)N(CCCN2CCOCC2)Cc2ccco2)ccc1Cl | 8% | -11% | ? | -3% | i | . | . | . | .
Cc1cccc(NC(=S)NCCc2ccccc2)c1C | -41% | 3% | -13% | ? | i | . | . | . | .
CCN(CC)S(=O)(=O)c1ccc(N/N=C/c2cccnc2)nc1 | -2% | . | 0% | -16% | i | . | . | . | .
Cc1ccc(C(=O)C2CCN(CC(=O)Nc3nc(C)cs3)CC2)cc1 | -1% | -15% | ? | 6%[57.4 µM] | i | 18µM* | -13% | 5% | 0%
Cc1cc(SCC(=O)c2ccc3c(c2)OCO3)nc2ccccc12 | -16% | 16% | 18% | -23% | i | . | . | . | .
NC(=O)c1ccsc1NC(=O)COC(=O)c1ccc(Cl)cc1F | . | . | . | -4% | . | . | . | . | .
Cc1ccc(C)c(N2CCN(C(=O)c3noc(-c4ccc[nH]c4=O)n3)CC2)c1 | . | . | . | 40% | . | . | . | . | .
O=C(Nc1ccc([N+](=O)[O-])cc1)Nc1ccc(OC(F)F)c(Cl)c1 | 13µM* | 13µM* | 4.5µM* | -12% | . | 13µM* | 5.8µM* | 3.7µM* | ?
Cc1nc(N(C)C)ncc1C(=O)NCc1ccc(Cl)cc1 | . | . | . | 39% | . | . | . | . | .
N/C(=N\OC(=O)c1ccc2ccccc2c1)c1ccncc1 | -3% | 95% | -12% | 11% | i | . | . | . | .
Cc1ccc(S(=O)(=O)Nc2cccc3c2O[C@H](CN(C)Cc2ccc(-c4ccccc4)cc2)[C@@H](C)CN([C@H](C)CO)C3=O)cc1 | -23% | -23% | 10µM* | -4% | ? | 16µM* | -4% | ? | 40%
COc1cc(-c2noc(C)c2/C=C/c2cccc([N+](=O)[O-])c2)cc(OC)c1OC | -19% | ? | 13µM* | ? | ? | ? | -27% | ? | -11%
COc1ccc(C[C@@H]2CN3C(=NC[C@@H]3Cc3ccc(O)cc3)N2C[C@H](C)NC(=O)CCC2CCCCC2)cc1 | -22% | -36% | 13µM* | . | ? | -86% | ? | ? | 106%
O=C(C1=C[C@@H](C2CCCCC2)C[C@@H](OCc2ccc(CO)cc2)O1)N1CCN(Cc2ccc3c(c2)OCO3)CC1 | 7% | ? | 11µM* | -3% | ? | 21µM* | -28% | ? | 55%
Cn1nnnc1SC(C(=O)Nc1cccc(C(F)(F)F)c1)c1ccccc1 (centres undefined) | -4% | -13% | 11µM* | 9% | i | ? | -21% | ? | 4%
O=C(CC(c1ccccc1)c1cc(Br)ccc1O)NCCN1CCOCC1 (centres undefined) | -13% | -5% | -1% | -30% | i | . | . | . | .
Clc1cccc(Nc2nc(-c3ccncc3)nc3ccccc23)c1 | -41% | ? | 2% | 60% | ? | ? | ? | ? | 9%
Cc1cc2nn(-c3ccc(Cl)cc3)nc2cc1N | -37% | . | 0.79µM* | 7.1µM* | . | 6.5µM* | 2.6µM* | 6% | 40%
